# Experimental data from the supplement of paper PMC12282887.
# ± gives the standard deviation of the averaged measurements.
# Assays:
# Assay in all cases: promoter activity interaction Z-score (Lux/OD deviation from empty-vector control); higher = stronger promoter induction by the compound
# [1] = test system: E. coli BW25113 acrABp lux reporter
# Summary of the method: (§1)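 Wild-type E. coli BW25113 and three single-gene deletion strains, each carrying a low-copy luxCDABE promoter reporter, were grown at 37°C in 40 µl LB Lennox per well of a 384-well plate. Every compound was applied at four 1:2 dilutions in biological duplicates, and OD600 and luminescence were read every 30 min for 12 h. Integration covered 0–8 h for wild type and 1–9 h for deletion strains, and wells under 10% of the median growth value were removed. Scores are Z-transformed residuals of growth-normalised luminescence fitted against a control.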
# [2] = test system: E. coli BW25113 micFp lux reporter
# Summary of the method: as §1
# [3] = test system: E. coli BW25113 ompFp lux reporter
# Summary of the method: as §1
# [4] = test system: E. coli BW25113 robp lux reporter
# Summary of the method: as §1
# [5] = test system: E. coli BW25113 soxSp lux reporter
# Summary of the method: as §1
# [6] = test system: E. coli BW25113 tolCp lux reporter
# Summary of the method: as §1
# [7] = 0.056 µg/ml, genetic background: wild type
# [8] = 0.056 µg/ml, genetic background: ΔmarA
# [9] = 0.056 µg/ml, genetic background: Δrob
# [10] = 0.056 µg/ml, genetic background: ΔsoxS
# [11] = 0.11 µg/ml, genetic background: wild type
# [12] = 0.11 µg/ml, genetic background: ΔmarA
# [13] = 0.11 µg/ml, genetic background: Δrob
# [14] = 0.11 µg/ml, genetic background: ΔsoxS
# [15] = 0.22 µg/ml, genetic background: wild type
# [16] = 0.22 µg/ml, genetic background: ΔmarA
# [17] = 0.22 µg/ml, genetic background: Δrob
# [18] = 0.22 µg/ml, genetic background: ΔsoxS
# [19] = 0.44 µg/ml, genetic background: wild type
# [20] = 0.44 µg/ml, genetic background: ΔmarA
# [21] = 0.44 µg/ml, genetic background: Δrob
# [22] = 0.44 µg/ml, genetic background: ΔsoxS
smiles,measurement,setting,value
CN(C)[C@@H]1C(O)=C(C(N)=O)C(=O)[C@@]2(O)C(O)=C3C(=O)c4c(O)cccc4[C@@](C)(O)[C@H]3C[C@@H]12 [Tetracycline],promoter activity interaction Z-score,[1]; [7],0.26 ± 0.44
same,promoter activity interaction Z-score,[1]; [8],0.996 ± 0.81
same,promoter activity interaction Z-score,[1]; [9],-0.021 ± 0.06
same,promoter activity interaction Z-score,[1]; [10],-0.156 ± 0.057
same,promoter activity interaction Z-score,[1]; [11],0.439 ± 0.11
same,promoter activity interaction Z-score,[1]; [12],0.363 ± 1.1
same,promoter activity interaction Z-score,[1]; [13],0.655 ± 0.19
same,promoter activity interaction Z-score,[1]; [14],0.643 ± 0.026
same,promoter activity interaction Z-score,[1]; [15],1.07 ± 0.24
same,promoter activity interaction Z-score,[1]; [16],-0.35 ± 0.28
same,promoter activity interaction Z-score,[1]; [17],1.78 ± 0.42
same,promoter activity interaction Z-score,[1]; [18],1.59 ± 0.34
same,promoter activity interaction Z-score,[1]; [19],2.18 ± 0.16
same,promoter activity interaction Z-score,[1]; [20],-1.42 ± 0.33
same,promoter activity interaction Z-score,[1]; [21],5.96
same,promoter activity interaction Z-score,[1]; [22],-1.22
same,promoter activity interaction Z-score,[2]; [7],1.46 ± 0.49
same,promoter activity interaction Z-score,[2]; [8],0.0522 ± 0.015
same,promoter activity interaction Z-score,[2]; [9],-0.0785 ± 0.057
same,promoter activity interaction Z-score,[2]; [10],0.373 ± 0.06
same,promoter activity interaction Z-score,[2]; [11],2.61 ± 0.64
same,promoter activity interaction Z-score,[2]; [12],0.188 ± 0.14
same,promoter activity interaction Z-score,[2]; [13],0.177 ± 0.19
same,promoter activity interaction Z-score,[2]; [14],1.44 ± 0.23
same,promoter activity interaction Z-score,[2]; [15],3.37 ± 0.62
same,promoter activity interaction Z-score,[2]; [16],0.403 ± 0.2
same,promoter activity interaction Z-score,[2]; [17],0.131 ± 0.15
same,promoter activity interaction Z-score,[2]; [18],1.86 ± 0.2
same,promoter activity interaction Z-score,[2]; [19],0.313 ± 0.3
same,promoter activity interaction Z-score,[2]; [20],0.3 ± 0.28
same,promoter activity interaction Z-score,[2]; [21],-0.128 ± 0.088
same,promoter activity interaction Z-score,[2]; [22],-0.349 ± 0.37
same,promoter activity interaction Z-score,[3]; [7],1.85 ± 1.5
same,promoter activity interaction Z-score,[3]; [8],1.72 ± 1.3
same,promoter activity interaction Z-score,[3]; [9],1.96 ± 1.3
same,promoter activity interaction Z-score,[3]; [10],0.631 ± 0.11
same,promoter activity interaction Z-score,[3]; [11],2.68 ± 1
same,promoter activity interaction Z-score,[3]; [12],2.53 ± 0.79
same,promoter activity interaction Z-score,[3]; [13],2.36 ± 0.4
same,promoter activity interaction Z-score,[3]; [14],2.15 ± 1
same,promoter activity interaction Z-score,[3]; [15],1.98 ± 0.54
same,promoter activity interaction Z-score,[3]; [16],1.86 ± 0.28
same,promoter activity interaction Z-score,[3]; [17],1.26 ± 0.07
same,promoter activity interaction Z-score,[3]; [18],2.71 ± 0.19
same,promoter activity interaction Z-score,[3]; [19],-0.73 ± 0.18
same,promoter activity interaction Z-score,[3]; [20],-1.97 ± 1.1
same,promoter activity interaction Z-score,[3]; [22],-3.24
same,promoter activity interaction Z-score,[4]; [7],0.998 ± 1.4
same,promoter activity interaction Z-score,[4]; [8],0.179 ± 0.2
same,promoter activity interaction Z-score,[4]; [9],0.105 ± 0.73
same,promoter activity interaction Z-score,[4]; [10],-0.0139 ± 0.3
same,promoter activity interaction Z-score,[4]; [11],1.13 ± 0.42
same,promoter activity interaction Z-score,[4]; [12],-0.0571 ± 0.62
same,promoter activity interaction Z-score,[4]; [13],0.458 ± 0.4
same,promoter activity interaction Z-score,[4]; [14],0.51 ± 0.84
same,promoter activity interaction Z-score,[4]; [15],-0.261 ± 0.053
same,promoter activity interaction Z-score,[4]; [16],-0.985 ± 0.35
same,promoter activity interaction Z-score,[4]; [17],0.638 ± 0.37
same,promoter activity interaction Z-score,[4]; [18],0.945 ± 1.1
same,promoter activity interaction Z-score,[4]; [19],-1.59 ± 0.88
same,promoter activity interaction Z-score,[4]; [20],-2.19 ± 0.95
same,promoter activity interaction Z-score,[4]; [22],-2.66 ± 0.43
same,promoter activity interaction Z-score,[5]; [7],0.151 ± 0.19
same,promoter activity interaction Z-score,[5]; [8],0.0648 ± 0.063
same,promoter activity interaction Z-score,[5]; [9],-0.00055 ± 0.21
same,promoter activity interaction Z-score,[5]; [10],-0.162 ± 0.37
same,promoter activity interaction Z-score,[5]; [11],0.728 ± 0.037
same,promoter activity interaction Z-score,[5]; [12],0.346 ± 0.055
same,promoter activity interaction Z-score,[5]; [13],0.252 ± 0.33
same,promoter activity interaction Z-score,[5]; [14],0.493 ± 0.026
same,promoter activity interaction Z-score,[5]; [15],1.18 ± 0.3
same,promoter activity interaction Z-score,[5]; [16],0.609 ± 0.14
same,promoter activity interaction Z-score,[5]; [17],0.598 ± 0.38
same,promoter activity interaction Z-score,[5]; [18],1.26 ± 0.17
same,promoter activity interaction Z-score,[5]; [19],1.56 ± 0.18
same,promoter activity interaction Z-score,[5]; [20],1.47 ± 0.25
same,promoter activity interaction Z-score,[5]; [21],1.46 ± 1
same,promoter activity interaction Z-score,[5]; [22],0.966 ± 0.8
same,promoter activity interaction Z-score,[6]; [7],0.446 ± 0.25
same,promoter activity interaction Z-score,[6]; [8],0.201 ± 0.44
same,promoter activity interaction Z-score,[6]; [9],0.673 ± 1.5
same,promoter activity interaction Z-score,[6]; [10],-0.654 ± 0.27
same,promoter activity interaction Z-score,[6]; [11],1.04 ± 0.64
same,promoter activity interaction Z-score,[6]; [12],0.0643 ± 0.81
same,promoter activity interaction Z-score,[6]; [13],0.925 ± 0.084
same,promoter activity interaction Z-score,[6]; [14],-0.579 ± 0.46
same,promoter activity interaction Z-score,[6]; [15],1.19 ± 1.5
same,promoter activity interaction Z-score,[6]; [16],1.09 ± 0.74
same,promoter activity interaction Z-score,[6]; [17],1.09 ± 0.63
same,promoter activity interaction Z-score,[6]; [18],0.351 ± 1.5
same,promoter activity interaction Z-score,[6]; [19],-0.0424 ± 0.045
same,promoter activity interaction Z-score,[6]; [20],1.29 ± 2
same,promoter activity interaction Z-score,[6]; [21],1.15 ± 0.23
same,promoter activity interaction Z-score,[6]; [22],0.632 ± 1.4
